PubChem BioAssay (NCATS)
Records with an inconclusive call do not appear. Calls of active or inactive are those of the source. Unless noted, how the calls were made is not given here.

Columns and labels:
[1] = qHTS profiling of the MIPE4 collection as inhibitors of Plasmodium falciparum (3D7) proliferation (AID 743344);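 further: scaled between DMSO vehicle wells and 0.29 µM artemisinin as full inhibition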; details: P. falciparum 3D7 in erythrocytes, SYBR Green DNA fluorescence, 72 h; at 28.5 µM unless noted
In short: (§1)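 Parasite DNA was quantified by SYBR Green I fluorescence (ex 485, em 535 nm) after overnight lysis in saponin/Triton buffer at room temperature. Cultures at 0.3% parasitemia and 2.5% hematocrit were first exposed to compound for 72 h at 37 C; signals were normalised to artemisinin (0.29 uM) and vehicle wells.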

[2] = qHTS profiling of the MIPE4 collection as inhibitors of Plasmodium falciparum (DD2) proliferation (AID 743345); details: P. falciparum Dd2 in erythrocytes, SYBR Green DNA, 72 h; at 28.5 µM unless noted
In short: as §1

[3] = qHTS profiling of the MIPE4 collection as inhibitors of Plasmodium falciparum (DD2) proliferation (Rep 2) (AID 743346); details: P. falciparum Dd2 in erythrocytes, SYBR Green DNA, 72 h; at 28.5 µM unless noted
In short: as §1

[4] = qHTS profiling of the MIPE4 collection as inhibitors of Plasmodium falciparum (HB3) proliferation (AID 743347);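 further: plate controls were DMSO vehicle wells for no effect and artemisinin wells for full effect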; details: P. falciparum HB3 in erythrocytes, SYBR Green DNA, 72 h; at 28.5 µM unless noted
In short: as §1

[5] = High-throughput drug toxicity screening in the BPDCN cell line Gen2.2 (AID 1224824); details: Gen2.2 BPDCN cells; at 45.8 µM (top of the series) unless noted;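 further: cells exposed to compounds for 48 h before reading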
In short: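 Gen2.2 cells (500/well) in phenol red-free RPMI with 10% FBS were exposed to compounds for 48 h at 37 °C, 5% CO2. Viability was read by CellTiter-Glo luminescence and normalized to DMSO (100%) and 9.2 uM bortezomib (0%).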

[6] = High-throughput drug toxicity screening in the BPDCN cell line Cal-1 (AID 1224825); details: Cal-1 BPDCN cell viability, qHTS; at 45.8 µM (top of the series) unless noted
In short: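 CellTiter-Glo luminescence after 48 h compound exposure; percent activity scaled with DMSO as 100% and bortezomib (9.2 uM final) as 0%. Cal-1 cells seeded at 500/well in RPMI, 10% FBS, no phenol red.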

[7] = qHTS Screen of the MIPE 4.0 Collection Against Ewings Sarcoma (RDES) (AID 1259252; active means well fitted curve in the direction sought with a large enough effect; an effect the other way counts as inactive or inconclusive; further: nearly all actives have a fitted effect of over 35% in size; further: potency means the concentration at half of the fitted maximal effect)
In short: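 Dose series incubated 48 h with cells in RPMI plus 5% FBS, glutamine and penicillin/streptomycin; cell viability then quantified via CellTiter-Glo.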

[8] = qHTS assay for measurement of the activity of small molecule inhibitors on Zika virus induced Caspase-3 activity in human astrocytoma cells (AID 1224859; active means well fitted curve in the direction sought with a large enough effect; an effect the other way counts as inactive or inconclusive;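 further: plate controls were ZIKV-infected untreated cells for no effect and uninfected cells for full effect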)
In short: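 Inhibition of Zika-induced caspase-3/7 activity: SNB-19 cells, 1 h compound pretreatment, ZIKV 2 FFU/cell for 6 h at 37 C, Caspase-Glo luminescence read-out.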

[9] = qHTS Assay for Identifying Gametocytocidal Compounds (AID 743244; active means well fitted curve in the direction sought with a large enough effect; an effect the other way counts as inactive or inconclusive;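 further: on the % scale 0 is the no-effect control and ±100 the full control effect; actives lower the fluorescent signal which means gametocytes are killed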); details: P. falciparum 3D7 stage III-V gametocytes, alamarBlue, 72 h; max response: stronger effect = lower value
In short: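 Using 20,000 stage III–V 3D7 gametocytes per well, compounds were incubated 72 h under 37 °C/5% CO2. Viability was then assessed by 24 h alamarBlue reduction, measured fluorometrically at 525/598 nm.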

[10] = qHTS assay for measurement of the activity of small molecule inhibitors on Zika virus induced Caspase-3 activity in human iPSC derived neural progenitor cells (hNPCs) (AID 1224857; active means well fitted curve in the direction sought with a large enough effect; an effect the other way counts as inactive or inconclusive; further: % of control where 0% means no effect; nearly all actives have a fitted effect of over 65% in size)
In short: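 After overnight (16–20 h) culture at 350 cells/well, hNPCs get compound, then ZIKV 2 FFU/cell one hour later. Six hours on, Caspase-Glo 3/7 is added and luminescence measured.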

[11] = qHTS profiling for inhibitors of Plasmodium falciparum (3D7) proliferation (AID 743322);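 further: infected erythrocytes exposed to compound for 72 h before lysis; 100% = DMSO vehicle wells and 0% = 0.29 µM artemisinin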; details: P. falciparum 3D7 proliferation; at 28.7 µM (top of the series) unless noted
In short: as §1

[12] = qHTS profiling for inhibitors of Plasmodium falciparum (DD2) proliferation (AID 743323); details: lower = more inhibition; at 28.7 µM (top of the series) unless noted
In short: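 1536-well qHTS; infected RBCs 0.3% parasitemia/2.5% Hct final; cpd 72 h 37 C 5% CO2; lysis buffer + SYBR Green I, o/n RT dark; FI 485/535; norm. to 0.29 uM artemisinin and DMSO, plate-stack corrected.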

[13] = qHTS profiling for inhibitors of Plasmodium falciparum (HB3) proliferation (AID 743324; active means well fitted curve in the direction sought with a large enough effect; an effect the other way counts as inactive or inconclusive;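 further: 100% = DMSO vehicle wells and 0% = artemisinin-treated control wells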); details: Plasmodium falciparum HB3 blood-stage proliferation; at 28.7 µM (top of the series) unless noted
In short: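 SYBR Green fluorescence (485 ex/535 em) of lysed cultures, incubated overnight at room temperature in the dark, quantifies parasite DNA. Infected erythrocytes at 0.3% parasitemia and 2.5% hematocrit were exposed 72 h; values normalized to DMSO and 0.29 uM artemisinin controls.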

Compound	parasite growth, % of DMSO control [1] [%]	parasite growth remaining, % of DMSO control (lower = more inhibition) [2] [%]	parasite growth, % of control (lower = inhibition) [3] [%]	growth, % of control [4] [%]	cell viability, % of control (lower = more cytotoxic) [5] [%]	viability (% of control) [6] [%]	Potency [7]	Potency [8]	max response [9]	Potency [10]	remaining parasite growth % (stronger effect = lower value) [11] [%]	activity, percent of control [12] [%]	remaining proliferation (% of control), lower = more inhibition [13] [%]
Cc1nc(NC(=O)N2CCC[C@@H]2C(N)=O)sc1-c1csc(C(C)(C)C)n1	16.4	80.7	28.5	14.5	14.1	55.1	5.26 µM (active)	–	–	–	–	–	–
CC(C)(OCc1nn(Cc2ccccc2)c2ccccc12)C(=O)O	95.1	101	96.9	104	148	109	–	inactive	–	–	–	–	–
COc1ccc(-c2nc3ccc(C4=NNC(=O)CC4C)cc3[nH]2)cc1 (centres undefined)	–	–	–	–	–	107	inactive	inactive	13.2% (inactive)	inactive	–	–	–
CCCCC(F)(F)[C@@]1(O)CC[C@H]2[C@H](CC(=O)[C@@H]2CCCCCCC(=O)O)O1	77.3	99.5	70.3	83	92.5	106	2.64 µM (active)	inactive	–	–	–	–	–
CN1[C@H]2CC[C@H]1CC(OC(=O)c1c[nH]c3ccccc13)C2 (some centres undefined)	–	26.8	19.2	22	99	111	–	inactive	–	–	–	–	–
CC(NCCc1ccc(O)cc1)C(O)c1ccc(O)cc1 (centres undefined)	85	102	73.8	96.6	91	107	inactive	inactive	–	–	–	–	–
CCC=CC[C@H]1C(=O)CC[C@@H]1CC(=O)OC	62.5	–	86.4	79.8	137	107	–	inactive	12% (inactive)	–	94.5	93.1	113
CN1N=C(N)c2cn([C@@H]3O[C@H](COP(=O)(O)O)[C@@H](O)[C@@H]3O)c3ncnc1c23	82.4	100	67.6	98.6	199	76.2	–	inactive	–	–	–	–	–
C[C@@H](NC(=O)c1ncnc(N)c1Cl)c1ncc(C(=O)Nc2cc(C(F)(F)F)c(Cl)cn2)s1	63.1	87.8	58.8	60.9	2.67	66.8	23.5 µM (active)	inactive	–	–	–	–	–
COC(=O)[C@H](c1ccccc1Cl)N1CCc2sccc2C1	43.8	79	22.1	24.3	95.6	91.3	inactive	inactive	–	–	–	–	–
CCC[C@H](Nc1nc(-c2ccc(NC(=O)NCC)c(OC)c2)ncc1C)c1cccnc1	4.72	7.78	20.1	4.28	9.57	4.63	0.0093 µM (active)	inactive	–	–	–	–	–
CCCCC[C@H](O)C=C[C@H]1[C@H](O)CC(=O)[C@H]1CC=CCCCC(=O)O	86	11.2	56.3	103	31.5	23.7	inactive	–	–	–	–	–	–
Cc1cc(OCCCS(C)(=O)=O)cc(C)c1-c1cccc(COc2ccc3c(c2)OC[C@H]3CC(=O)O)c1	52.2	34.3	61.9	90.9	168	91.1	inactive	inactive	–	–	–	–	–
Cc1cc2c(cc1C1(c3ccc(C(=O)O)cn3)CC1)C(C)(C)CCC2(C)C	58.3	95.5	77.6	78.5	–	121	inactive	inactive	8.43% (inactive)	inactive	101	97.2	94.8
Cc1cccc2c1CC[C@H](CN1CCC(c3c(Cl)cccc3Cl)CC1)C[C@@H]2O	8.94	–	25	9.19	140	43.1	–	inactive	–	–	–	–	–
O=C(Nc1cccc2c(=O)cc(-c3nn[nH]n3)oc12)c1ccc(OCCCCc2ccccc2)cc1	–	31.5	15.1	7.59	51.3	26.2	16.6 µM (active)	inactive	38.4% (inactive)	–	–	–	–
CC(C)(CO)[C@@H](O)C(=O)NCCC(=O)O	–	101	114	102	85	107	20.9 µM (active)	inactive	-8.71% (inactive)	–	–	–	–
CC(=O)O[C@]1(C(C)=O)CC[C@H]2[C@@H]3C=C(Cl)C4=CC(=O)[C@@H]5C[C@H]5[C@]4(C)[C@@H]3CC[C@@]21C	21.6	22.5	18.7	20.1	42.4	18	9.35 µM (active)	inactive	–	–	–	–	–
CCC[C@H](N[C@@H](C)C(=O)N1[C@@H]2CCCC[C@H]2C[C@H]1C(=O)O)C(=O)OCC	69	77.5	41.1	98.7	64.1	104	inactive	–	–	–	–	–	–
COc1cc(CNC(=O)CCCCC=CC(C)C)ccc1O	–	–	–	–	–	27.5	5.9 µM (active)	inactive	–	inactive	–	–	–
COc1cc2c(cc1OC)CC(=O)N(CCCN(C)C[C@H]1Cc3cc(OC)c(OC)cc31)CC2	–	98.4	55.5	79.8	163	106	16.6 µM (active)	inactive	-6.61% (inactive)	–	105	102	77.1
C#C[C@]1(O)CC[C@H]2[C@H]3CCc4cc(OC)ccc4[C@H]3CC[C@@]21C	76.5	98.2	90.2	87.7	211	98	20.9 µM (active)	inactive	–	–	–	–	–
